Test results from PubChem BioAssay (Tox21).
Values joined by “and” are separate entries in the source; they are usually repeats but may differ in a detail not shown here. Equal values may be shown once. Records with an inconclusive call do not appear. Active and inactive are the calls of the source. Calls come from the whole dose curve; as a rule, active = well fitted curve in the direction sought with a large enough effect in the repeat runs; inconclusive = weak or mixed curves; inactive = no such curve, though single readings can be large; an effect the other way counts as inactive or inconclusive.

Columns and labels:
[1] = Caspase-3/7 induction in CHO-K1 cells by small molecules, qHTS cell viability counter screen (AID 1346979); note: potency is the fitted concentration of half-maximal effect; nearly all actives have a fitted effect of over 35% in size
Procedure, shortened: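 CHO-K1 wt, 1,500 cells/well; 5hr pre-incubation 37C/5% CO2; compound pin transfer (DMSO); 16hr exposure; CellTiter-Fluor added, 1hr, fluorescence read.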

[2] = Caspase-3/7 induction in CHO-K1 cells by small molecules, qHTS assay (AID 1346980); note: nearly all actives have a fitted effect of over 15% in size; note: potency is the fitted concentration of half-maximal effect
Procedure, shortened: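 Wild-type cells were seeded at 1,500 per well and settled 5 hr at 37 C, 5% CO2, then exposed to DMSO-dissolved compounds for 17 hr. Caspase-Glo 3/7 reagent was added, and luminescence was read after 30min at room temperature.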

[3] = molecular target: Nuclear receptor subfamily 1 group I member 2 (Homo sapiens) (UniProt O75469); test: Human pregnane X receptor (PXR) small molecule agonists, qHTS assay (AID 1346982); note: nearly all actives have a fitted effect of over 35% in size; note: potency is the fitted concentration of half-maximal effect
Procedure, shortened: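 Agonist mode qHTS: PXR-Luc HepG2 cells plated 5 hr before DMSO-dissolved compounds were pinned in, cultured 24 hr at 37 C, 5% CO2; ONE-Glo luminescence readout.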

[4] = molecular target: Cytochrome P450 2D6 (Homo sapiens) (UniProt P10635); test: Cytochrome P450 Family 2 Subfamily D Member 6 (CYP2D6) small molecule antagonists: luciferase reporter qHTS assay (AID 1671196); note: nearly all actives have a fitted effect of over 50% in size; note: potency is the fitted concentration of half-maximal effect
Procedure, shortened: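 P450-Glo format: CYP2D6 converts a proluciferin substrate to luciferin in an NADPH-driven reaction lasting 1 h at room temperature. Light output, proportional to CYP2D6 activity, reflects interference by test chemicals.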

[5] = molecular target: Cytochrome P450 2C19 (Homo sapiens) (UniProt P33261); test: Cytochrome P450 Family 2 Subfamily C Member 19 (CYP2C19) small molecule antagonists: luciferase reporter qHTS assay (AID 1671197); note: nearly all actives have a fitted effect of over 65% in size; note: potency is the fitted concentration of half-maximal effect
Procedure, shortened: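 Luminescent readout of CYP2C19 activity: luciferin product detected 20 min after adding detection reagent. Before that, compound and enzyme-substrate mix preincubated 10 min at room temperature; NADPH-regenerating system started a 1 h, 37C reaction. Ketoconazole as positive control.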

[6] = molecular target: Cytochrome P450 2C9 (Homo sapiens) (UniProt P11712); test: Cytochrome P450 Family 2 Subfamily C Member 9 (CYP2C9) small molecule antagonists: luciferase reporter qHTS assay (AID 1671198); note: nearly all actives have a fitted effect of over 50% in size; note: potency is the fitted concentration of half-maximal effect
Procedure, shortened: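 CYP2C9 activity was measured with a P450-Glo proluciferin substrate. Enzyme–substrate mix was held with compound for 10 min at room temperature, then NADPH regeneration solution was added for 1 h at 37C. Luciferin product was read as luminescence.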

[7] = molecular target: Cytochrome P450 1A2 (Homo sapiens) (UniProt P05177); test: Cytochrome P450 Family 1 Subfamily A Member 2 (CYP1A2) small molecule antagonists: luciferase reporter qHTS assay (AID 1671199); note: nearly all actives have a fitted effect of over 50% in size; note: potency is the fitted concentration of half-maximal effect
Procedure, shortened: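 Inhibition of CYP1A2 conversion of proluciferin to luciferin, detected by luminescence. Reaction run 1 h at room temperature with NADPH regeneration after brief compound preincubation.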

[8] = molecular target: Voltage-gated inwardly rectifying potassium channel KCNH2 (Homo sapiens) (UniProt Q12809); test: Human Ether-a-go-go-Related Gene (hERG) channel small molecule antagonists: fluorescence cell-based qHTS assay (AID 1671200); note: nearly all actives have a fitted effect of over 50% in size; note: potency is the fitted concentration of half-maximal effect
Procedure, shortened: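 Read-out: thallium influx as a surrogate for potassium, tracked as fluorescence (480 nm ex/540 nm em) every second for 2 min after Stimulus Buffer addition in dye-loaded hERG-U2OS cells.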

[9] = molecular target: Cytochrome P450 3A4 (Homo sapiens) (UniProt P08684); test: Cytochrome P450 Family 3 Subfamily A Member 4 (CYP3A4) small molecule antagonists: luciferase reporter qHTS assay (AID 1671201); note: nearly all actives have a fitted effect of over 50% in size; note: potency is the fitted concentration of half-maximal effect
Procedure, shortened: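 Luminescent readout (RLU) proportional to CYP3A4 activity, from luciferin generated off a proluciferin substrate. Enzyme–substrate mix plus compound 10 min at room temp, NADPH regeneration 1 h, detection reagent 20 min.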

[10] = Caspase-3/7 induction in HepG2 cells by small molecules, qHTS assay (AID 1346978); note: nearly all actives have a fitted effect of over 15% in size; note: potency is the fitted concentration of half-maximal effect
Procedure, shortened: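 Wild-type HepG2 cells (2,000/well) were settled 5 h at 37 C, 5% CO2, then exposed to compounds in DMSO for 17 h. Caspase-3/7 activity was read by luminescence 30 min after adding Caspase-Glo 3/7 reagent at room temperature.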

[11] = Caspase-3/7 induction in HepG2 cells by small molecules, qHTS cell viability counter screen (AID 1346981); note: nearly all actives have a fitted effect of over 30% in size; note: potency is the fitted concentration of half-maximal effect
Procedure, shortened: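 Steps: seed 2,000 HepG2 cells per well; incubate 5 hr at 37 C; pin-add compounds in DMSO; incubate 16 hr; add CellTiter-Fluor; after 1 hr at 37 C and 5% CO2, read fluorescence.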

[12] = molecular target: Nuclear receptor subfamily 1 group I member 2 (Homo sapiens) (UniProt O75469); test: Human pregnane X receptor (PXR) activation by small molecules, qHTS assay (AID 1346985); note: nearly all actives have a fitted effect of over 40% in size
Procedure, shortened: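 DPX-2 cells (HepG2 co-transfected with a PXR response element and a CYP3A4-promoter luciferase construct) were seeded at 2,000 per well, rested 5 hr at 37C, then exposed to DMSO-dissolved compounds for 24 hr. Activation was read as luciferase luminescence.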

Measured: Potency

Sequence of Nuclear receptor subfamily 1 group I member 2 (Homo sapiens) (O75469 whole entry, looked up): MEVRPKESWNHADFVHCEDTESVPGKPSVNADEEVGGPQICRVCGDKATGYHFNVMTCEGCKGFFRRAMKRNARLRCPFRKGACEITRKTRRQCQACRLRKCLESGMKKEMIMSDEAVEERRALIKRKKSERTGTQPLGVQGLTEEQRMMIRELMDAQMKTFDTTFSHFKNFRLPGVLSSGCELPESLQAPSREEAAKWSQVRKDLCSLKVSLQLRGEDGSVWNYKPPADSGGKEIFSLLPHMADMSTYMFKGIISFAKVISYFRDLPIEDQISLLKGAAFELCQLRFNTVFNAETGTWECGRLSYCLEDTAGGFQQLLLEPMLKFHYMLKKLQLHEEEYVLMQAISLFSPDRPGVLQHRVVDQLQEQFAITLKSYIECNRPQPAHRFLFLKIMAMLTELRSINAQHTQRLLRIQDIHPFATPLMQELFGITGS
Sequence of Cytochrome P450 1A2 (Homo sapiens) (P05177 whole entry, looked up): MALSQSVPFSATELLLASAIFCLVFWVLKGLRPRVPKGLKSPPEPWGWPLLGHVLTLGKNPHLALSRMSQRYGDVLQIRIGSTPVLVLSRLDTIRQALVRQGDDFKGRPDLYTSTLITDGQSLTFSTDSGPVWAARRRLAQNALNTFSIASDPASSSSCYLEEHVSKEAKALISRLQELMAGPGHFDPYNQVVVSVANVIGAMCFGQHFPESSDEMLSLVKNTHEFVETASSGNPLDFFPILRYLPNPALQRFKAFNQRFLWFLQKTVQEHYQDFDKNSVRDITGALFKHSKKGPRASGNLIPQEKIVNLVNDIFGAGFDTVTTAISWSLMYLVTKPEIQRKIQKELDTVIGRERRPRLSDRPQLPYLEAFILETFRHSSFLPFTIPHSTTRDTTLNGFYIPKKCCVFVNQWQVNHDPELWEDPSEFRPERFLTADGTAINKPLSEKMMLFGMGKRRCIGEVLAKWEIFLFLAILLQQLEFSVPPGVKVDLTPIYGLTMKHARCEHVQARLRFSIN
Sequence of Cytochrome P450 2C19 (Homo sapiens) (P33261 whole entry, looked up): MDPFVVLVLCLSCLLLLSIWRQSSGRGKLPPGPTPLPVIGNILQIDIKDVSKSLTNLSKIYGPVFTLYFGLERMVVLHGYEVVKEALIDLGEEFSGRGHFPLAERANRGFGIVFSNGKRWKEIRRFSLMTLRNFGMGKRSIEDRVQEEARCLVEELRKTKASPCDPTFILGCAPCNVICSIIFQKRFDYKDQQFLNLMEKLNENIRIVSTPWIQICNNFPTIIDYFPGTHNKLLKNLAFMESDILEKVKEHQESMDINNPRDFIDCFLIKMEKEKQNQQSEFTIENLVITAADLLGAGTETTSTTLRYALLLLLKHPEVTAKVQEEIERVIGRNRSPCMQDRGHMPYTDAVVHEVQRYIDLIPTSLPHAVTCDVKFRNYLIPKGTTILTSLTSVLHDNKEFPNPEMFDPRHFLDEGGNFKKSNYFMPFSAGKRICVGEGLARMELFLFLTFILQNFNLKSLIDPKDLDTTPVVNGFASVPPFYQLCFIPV
Sequence of Cytochrome P450 2C9 (Homo sapiens) (P11712 whole entry, looked up): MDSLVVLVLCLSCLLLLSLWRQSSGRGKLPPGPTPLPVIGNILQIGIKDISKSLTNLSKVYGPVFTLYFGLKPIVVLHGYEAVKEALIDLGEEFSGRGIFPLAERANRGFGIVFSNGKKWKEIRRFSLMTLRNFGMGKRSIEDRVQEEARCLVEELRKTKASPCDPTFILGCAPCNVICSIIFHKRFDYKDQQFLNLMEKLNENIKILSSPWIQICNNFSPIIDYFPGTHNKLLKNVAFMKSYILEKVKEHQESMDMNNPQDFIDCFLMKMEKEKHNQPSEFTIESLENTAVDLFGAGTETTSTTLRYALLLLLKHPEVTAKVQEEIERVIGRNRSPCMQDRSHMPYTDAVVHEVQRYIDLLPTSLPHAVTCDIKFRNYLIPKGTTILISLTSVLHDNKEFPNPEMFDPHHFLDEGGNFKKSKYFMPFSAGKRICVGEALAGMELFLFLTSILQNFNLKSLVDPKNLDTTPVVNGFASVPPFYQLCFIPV
Sequence of Voltage-gated inwardly rectifying potassium channel KCNH2 (Homo sapiens) (Q12809 whole entry, looked up): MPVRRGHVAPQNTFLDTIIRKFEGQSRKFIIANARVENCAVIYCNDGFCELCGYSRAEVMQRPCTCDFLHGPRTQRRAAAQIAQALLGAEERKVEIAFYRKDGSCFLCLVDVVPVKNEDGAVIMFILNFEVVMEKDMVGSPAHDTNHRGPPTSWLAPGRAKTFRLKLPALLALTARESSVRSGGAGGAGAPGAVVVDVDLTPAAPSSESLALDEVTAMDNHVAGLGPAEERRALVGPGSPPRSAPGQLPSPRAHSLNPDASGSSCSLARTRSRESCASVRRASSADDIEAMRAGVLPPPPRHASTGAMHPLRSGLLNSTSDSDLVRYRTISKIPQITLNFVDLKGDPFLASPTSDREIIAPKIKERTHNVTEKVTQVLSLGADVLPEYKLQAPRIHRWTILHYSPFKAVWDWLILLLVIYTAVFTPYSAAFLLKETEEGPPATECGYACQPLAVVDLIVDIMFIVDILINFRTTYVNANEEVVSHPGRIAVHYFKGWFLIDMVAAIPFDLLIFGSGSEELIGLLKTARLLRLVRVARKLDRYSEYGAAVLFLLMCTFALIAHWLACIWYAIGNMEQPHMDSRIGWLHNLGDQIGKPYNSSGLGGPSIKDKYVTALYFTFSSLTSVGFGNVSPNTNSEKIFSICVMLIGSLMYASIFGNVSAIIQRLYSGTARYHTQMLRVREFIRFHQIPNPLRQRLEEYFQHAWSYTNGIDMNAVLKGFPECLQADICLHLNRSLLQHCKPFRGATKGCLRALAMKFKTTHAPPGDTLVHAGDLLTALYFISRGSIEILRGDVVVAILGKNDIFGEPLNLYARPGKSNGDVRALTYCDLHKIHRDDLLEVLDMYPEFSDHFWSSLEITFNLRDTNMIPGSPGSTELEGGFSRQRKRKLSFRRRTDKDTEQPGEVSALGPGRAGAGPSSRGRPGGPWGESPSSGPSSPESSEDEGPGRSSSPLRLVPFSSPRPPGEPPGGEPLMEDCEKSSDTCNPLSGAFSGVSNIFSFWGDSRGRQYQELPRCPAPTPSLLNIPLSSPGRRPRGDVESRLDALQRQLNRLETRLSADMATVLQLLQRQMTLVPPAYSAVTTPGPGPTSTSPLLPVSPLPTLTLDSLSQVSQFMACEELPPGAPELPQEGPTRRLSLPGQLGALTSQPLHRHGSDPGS
Sequence of Cytochrome P450 3A4 (Homo sapiens) (P08684 whole entry, looked up): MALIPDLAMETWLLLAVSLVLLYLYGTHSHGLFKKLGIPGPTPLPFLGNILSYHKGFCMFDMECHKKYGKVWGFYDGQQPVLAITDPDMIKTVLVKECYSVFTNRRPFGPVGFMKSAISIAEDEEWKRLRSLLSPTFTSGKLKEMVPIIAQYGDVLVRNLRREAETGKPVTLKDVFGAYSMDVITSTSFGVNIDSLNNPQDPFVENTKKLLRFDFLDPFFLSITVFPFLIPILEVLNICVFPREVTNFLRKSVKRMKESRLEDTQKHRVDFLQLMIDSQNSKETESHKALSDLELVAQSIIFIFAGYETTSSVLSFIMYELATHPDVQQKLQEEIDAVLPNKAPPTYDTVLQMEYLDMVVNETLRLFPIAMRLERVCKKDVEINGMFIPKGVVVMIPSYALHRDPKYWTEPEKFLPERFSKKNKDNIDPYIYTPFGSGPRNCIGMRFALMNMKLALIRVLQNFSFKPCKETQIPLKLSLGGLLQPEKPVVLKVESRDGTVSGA
Sequence of Cytochrome P450 2D6 (Homo sapiens) (P10635 whole entry, looked up): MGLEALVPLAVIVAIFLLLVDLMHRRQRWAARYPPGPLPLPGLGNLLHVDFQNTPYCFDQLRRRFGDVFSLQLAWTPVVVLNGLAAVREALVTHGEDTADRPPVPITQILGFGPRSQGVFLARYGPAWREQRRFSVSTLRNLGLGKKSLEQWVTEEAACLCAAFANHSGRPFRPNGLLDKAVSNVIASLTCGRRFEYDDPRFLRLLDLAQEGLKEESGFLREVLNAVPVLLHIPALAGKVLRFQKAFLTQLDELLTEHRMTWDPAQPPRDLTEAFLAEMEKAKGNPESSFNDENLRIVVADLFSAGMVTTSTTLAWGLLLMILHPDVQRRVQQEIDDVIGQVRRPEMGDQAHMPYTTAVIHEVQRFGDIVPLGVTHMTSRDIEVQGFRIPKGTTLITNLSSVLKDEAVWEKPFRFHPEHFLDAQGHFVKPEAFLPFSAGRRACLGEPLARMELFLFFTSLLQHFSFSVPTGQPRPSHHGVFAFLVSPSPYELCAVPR

Cc1oc(-c2ccccc2)nc1CCC(=O)c1ccc(CC2SC(=O)NC2=O)cc1 (stereo not given)
active: [1] 21.1 µM | [5] 11 µM | [6] 7.76 µM
inactive: [2] | [3] | [4]

O=c1[nH]sc2cc(Cl)ccc12
inactive: [2] | [3] | [4] | [5] | [8]
active: [1] 26.6 µM | [6] 13.8 µM | [7] 24.5 µM

C/C=C1/C(=O)C[C@H]2[C@@H]3CCC4=CC(=O)CC[C@]4(C)[C@H]3CC[C@]12C
inactive: [2] | [4] | [9]
active: [1] 60.9 µM | [5] 3.98 µM | [6] 31.6 µM

O=C1Cc2cc(CCN3CCN(c4nsc5ccccc45)CC3)c(Cl)cc2N1
active: [5] 21.9 µM | [6] 27.5 µM
inactive: [10] | [2] | [11] | [12] | [4]

CCCCCCCCn1sc(Cl)c(Cl)c1=O
active: [3] 61.1 µM | [4] 28.3 µM | [5] 6.33 µM | [6] 3.17 µM | [7] 11.2 µM | [8] 12.3 µM | [9] 20 µM
inactive: [10] | [2]

CCC(CN)=C(c1ccccc1)c1ccccc1
inactive: [10] | [2] | [11]
active: [4] 4.36 µM | [5] 4.36 µM | [6] 15.5 µM

Nc1c2ccccc2nc2ccccc12
active: [10] 21.4 µM and 11.9 µM | [2] 12 µM | [4] 700 nM and 11 µM | [7] 1.25 µM and 2.45 µM
inactive: [11] | [5] | [6] | [8] | [9]

CCN(C(=O)c1cc(C)cc(OC[C@H](C)Nc2ccncc2)c1)C(C)C
active: [3] 17 µM | [4] 22.2 µM | [6] 7.02 µM | [8] 17.2 µM | [9] 0.992 µM
inactive: [10] | [2] | [11] | [7]

CCCCCCCCS(=O)C(C)Cc1ccc2c(c1)OCO2 (stereo not given)
active: [11] 69.9 µM | [3] 19.7 µM | [4] 64.6 µM | [5] 40.7 µM | [6] 1.62 µM | [7] 28.8 µM | [8] 35.4 µM | [9] 5.75 µM
inactive: [10] | [2]

Cc1ccc(-n2nc(C(C)(C)C)cc2NC(=O)Nc2ccc(OCCN3CCOCC3)c3ccccc23)cc1
active: [3] 23.7 µM | [4] 15.5 µM | [5] 3.89 µM
inactive: [10] | [2]
